# A selection: hits, their analogues and other compounds. The true share with any hit is near 4.3%.
# uPA generation – inhibitors of cell surface uPA generation | cell surface uPA generation assay, qHTS | 330,000 tested, 0.31% active | Potency, µM (doses to about 38.3 µM), most hits filed as inhibitors; active = well fitted inhibition curve with a large enough effect; inconclusive = small, poorly fitted or top-dose-only effect; inactive = no such curve, though single readings can be large or run the other way; tested in mouse RAW 264.7 cells; also: nearly all actives have a fitted effect of over 55% in size
# Giardia killer – kills Giardia lamblia; Giardia lamblia trophozoite viability; activity change, % at 7.66 µM, hits read low; 340,000 tested, 0.15% active; in the data active = activity change below about -80%; inconclusive = between about -30% and that limit;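 also: parasites exposed to compound for two days anaerobically before the ATP read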
#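 Killing of trophozoites was scored by loss of ATP luminescence after a 48 hrs anaerobic exposure to compounds at 37 deg C, using 100 cells per well.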
# MCF10A rereplic – induces DNA re-replication in MCF 10a normal breast cells. 350,000 tested, 2.9% active. Potency, µM (titrated, usually from 46.1 µM), usual class: activators. MCF 10A DNA re-replication, Hoechst nuclear intensity, 48 h. AID 624296; also: nearly all actives have a fitted effect of over 50% in size
# SW480 rereplic – DNA re-replication induction in SW480 cells | SW480 DNA re-replication, Hoechst DNA content imaging, 48 h | Potency, µM (series often up to 46.1 µM), hits mostly activators | 340,000 tested, 1.8% active; also: nearly all actives have a fitted effect of over 55% in size
#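 Compounds, transferred as 23 nL by pin tool, were incubated with cells for 48 hr; DNA content per nucleus was then quantified by Hoechst staining and fluorescence plate imaging.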
# Numbers stand for hits; . = inactive; ? = inconclusive; / = no result given. Unless noted, calls follow the shape of the dose curve; as a rule, active = well fitted activation curve with a large enough effect; inconclusive = small, poorly fitted or top-dose-only effect; inactive = no such curve, though single readings can be large or run the other way.
SMILES,uPA generation,Giardia killer,MCF10A rereplic,SW480 rereplic
COc1ccc2nc(SCC(=O)NCC3CCCO3)c(C#N)cc2c1 (centres undefined),.,.,23µM,.
CN=C1S/C(=C\c2ccc(Cl)cc2)C(=O)N1C,.,.,?,23µM
Cc1nn(-c2ccccc2)c(C)c1/C=N/NC(=O)c1cc(-c2ccc(Br)s2)[nH]n1,.,.,4.1µM,15µM
CC(CNS(=O)(=O)c1ccccc1)(c1ccccc1)N1CCCCC1 (centres undefined),.,.,.,2.6µM
COc1ccc2oc3ccc(OC)cc3c(=O)c2c1,.,.,.,.
O=C(CCN1CCCCC1)N1CCc2c([nH]c3ccccc23)C1c1cccnc1 (centres undefined),.,.,.,.
CCCCNc1c(-c2ccc(SC(C)CC)c(OC)c2)nc2ccc(Cl)cn12 (centres undefined),.,.,23.1µM,20.6µM
CCOC(=O)c1cc2c(c(CCO)n1)[C@H](CCO)N(S(=O)C(C)(C)C)C2 (some centres undefined),.,.,.,.
COc1ccc(S(=O)(=O)Nc2ccc3c(c2)C(=O)N([C@H](C)CO)C[C@H](C)[C@@H](CN(C)S(C)(=O)=O)O3)cc1,.,.,.,.
CCCCCCCC/C=C\CCCCCCCCN,/,/,.,.
O=C(CSc1ncccn1)N/N=C/c1cccs1,.,.,0.517µM,?
COc1ccc2[nH]c(CN3CCN(CCC(C)C)C(CCO)C3)c(C)c2c1 (centres undefined),.,.,.,.
CCOc1ccc2c(c1)C(C)=CC(C)(C)N2C(=O)Nc1ccccc1F,.,.,?,.
CCOC(=O)c1c(NC(=O)C(C)N2CCN(C(=O)c3ccco3)CC2)sc2c1CCCC2 (centres undefined),.,.,15µM,.
C[C@]1(c2ccccc2)OC(C(=O)O)=CC1=O,/,/,.,.
CC1(c2ccc(Cl)cc2)NC(=O)N(CC(=O)N2CCc3ccccc32)C1=O (centres undefined),?,.,.,.
CN(C)CC1CCC/C(=C/c2ccc(Cl)cc2)C1=O (centres undefined),.,.,18µM,?
O=C(NCc1ccco1)C1CCN(S(=O)(=O)c2cccc([N+](=O)[O-])c2)CC1,.,.,.,.
Clc1ccccc1OCCCCN1CCNCC1,.,.,21µM,.
Cc1ncc([N+](=O)[O-])n1CCOC(=O)c1ccccc1,.,-100,?,.
COc1ccccc1C(C)Nc1ccc(S(=O)(=O)N2CCN(C)CC2)cc1[N+](=O)[O-] (centres undefined),.,.,.,.
O=C(CNC(=O)[C@@H]1Cc2ccccc2CN1)NCc1ccco1,.,.,.,.
O=C(N/N=C/C=C\c1ccccc1[N+](=O)[O-])c1cc(-c2ccc3ccccc3c2)n[nH]1,.,.,10µM,8.2µM
Cn1cccc1/C=C1\SC(=Nc2ccc(O)cc2)NC1=O,?,.,0.58µM,0.46µM
COc1cc2c3nnc(-c4ccccc4)c-3cn(Cc3ccccc3F)c2cc1OC,.,.,23µM,23µM
SMILES,uPA generation,Giardia killer,MCF10A rereplic,SW480 rereplic
CC(C)(C)NC(=O)CCN(/N=C/c1ccc([N+](=O)[O-])o1)C1=NS(=O)(=O)c2ccccc21,.,-92,23µM,13µM
COc1ccc(Nc2ccc(C(F)(F)F)cc2[N+](=O)[O-])cn1,.,.,.,.
O=C(NN=Cc1c(O)ccc2ccccc12)c1ccncc1,.,.,?,.
O=C(C=Cc1cccs1)c1cccs1,.,.,?,.
O=C1C=C(c2ccccc2)CC(c2cccs2)C1n1cnc([N+](=O)[O-])c1 (centres undefined),.,.,.,.
Cc1ccc(C2=NC(=O)/C(=C/c3cc(O)c(O)c(Br)c3)S2)cc1,.,.,?,8.2µM
CSc1ccc(/C=N/NC(=O)c2ccc(O)cc2)cc1,.,.,.,.
CC(=O)c1ccc2c(c1)Cc1cc(C(C)=O)ccc1-2,.,.,.,.
O=C(OCc1ccccc1C(F)(F)F)c1ccc(Br)c(S(=O)(=O)N2CCOCC2)c1,.,.,.,.
CCCCCCCCN1[C@@H](CC(=O)O)c2cc(C(F)(F)F)ccc2S1(=O)=O,.,.,.,?
COc1ccc(/C=N/NC(=O)c2cccc(NC(=O)c3ccccc3Cl)c2)cc1,.,.,2.6µM,6.5µM
N#C/C(=N\Nc1ccc(Cl)cc1)C(=O)c1ccccc1,.,.,23µM,.
CCOC(=O)C1=C(C)OC(N)=C(C#N)C1C1CCCCC1 (centres undefined),.,.,?,.
CC(C)(C)C(=O)Nc1ccc(S(=O)(=O)N2CCC(c3nc4ccccc4[nH]3)CC2)cc1,.,.,.,.
CC(=O)Nc1ccc(S(=O)(=O)NC2=C(N3CCN(c4ccc(F)cc4)CC3)C(=O)c3ccccc3C2=O)cc1,.,.,16µM,16µM
CCOc1cc2nc(-c3ccc(OC)c(OC)c3)nc(N3CCOCC3)c2cc1OC,.,.,?,23.1µM
Cc1cc(=O)n2c3ccccc3n(CC(O)CN3CCN(CCO)CC3)c2c1C#N (centres undefined),.,.,.,.
CC(=O)c1c(C)[nH]c(C(=O)N2CCN(c3cc(Cl)ccc3C)CC2)c1C,.,.,10µM,9.2µM

# Source: PubChem BioAssay
